Results reported in PubChem BioAssay (Tox21).
Results filed as inconclusive are left out. Active and inactive are the calls of the source. Unless noted, the call rests on the fitted dose curve; in most records, active means well fitted curve in the direction sought with a large enough effect in the repeat runs; inconclusive means weak or mixed curves; inactive means no such curve, though single readings can be large; an effect the other way counts as inactive or inconclusive.

Tests used:
[1] = A CellTox Green Cytotoxicity Assay to monitor cytotoxicity in HepG2 cells - 8 hour (AID 1224890); further: nearly all actives have a fitted effect of over 45% in size
Outline: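 Using 1536-well format, dye-containing HepG2 suspension was seeded, allowed 5 h at 37 C/5% CO2, dosed by pintool with compounds, positive and negative controls, and imaged for fluorescence across 40 h.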

[2] = qHTS assay to identify small molecule antagonists of the estrogen receptor alpha (ER-alpha) signaling pathway using the BG1 cell line in the presence of 0.1 nM 17-beta-estradiol - cell viability counter screen (AID 1259241); further: nearly all actives have a fitted effect of over 40% in size
Outline: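 Viability in VM7Luc4E2 cells after 22 hr compound exposure under 0.1 nM 17beta-estradiol stimulation, by CellTiter-Fluor.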

[3] = qHTS assay to identify small molecule antagonists of the androgen receptor (AR) signaling pathway using the MDA cell line in the presence of 0.5 nM R1881 - cell viability counter screen (AID 1259242); further: nearly all actives have a fitted effect of over 45% in size
Outline: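 Viability of MDA-kb2 cells was multiplexed with the luciferase AR readout; after 16 hr with compounds and R1881 at 0.5 nM final, CellTiter-Fluor fluorescence was recorded.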

[4] = qHTS assay to identify small molecule HDAC inhibitors (AID 1259364);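 further: wild-type HCT-116 cells with endogenous class I/II HDAC activity; top concentration of the series differs between compounds; nearly all actives have a fitted effect of over 45% in size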
Outline: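 Read-out: luminescence of HDAC-Glo I/II reagent, 30 min RT, reflecting class I/II deacetylase activity in whole HCT-116 cells pre-exposed 2 h to DMSO-dissolved compounds.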

[5] = qHTS assay to identify small molecule HDAC inhibitors - cell viability counter screen (AID 1259365); further: series mostly up to about 92 µM; nearly all actives have a fitted effect of over 50% in size
Outline: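 Cytotoxicity was gauged in wild-type HCT-116 cells after a brief 2hr treatment with DMSO-dissolved compounds at 37C and 5% CO2, using CellTiter-Glo luminescence developed for 30min at room temperature.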

[6] = qHTS assay to identify small molecule agonists of the sonic hedgehog signaling (Shh) pathway - cell viability counter screen (AID 1259366); further: nearly all actives have a fitted effect of over 50% in size
Outline: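 Stable Gli1-Luc NIH/3T3 clone, 2,000 cells/well. Compound exposure 24hr at 37C. Read-out: CellTiter-Fluor fluorescence.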

[7] = qHTS assay to identify small molecule antagonists of the sonic hedgehog signaling (Shh) pathway - cell viability counter screen (AID 1259367); further: nearly all actives have a fitted effect of over 55% in size
Outline: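 Seed 3T3 Gli1-Luc cells at 2,000 per well; incubate 4 hr; add compound in DMSO, then conditioned medium; incubate at 37C with 5% CO2; add CellTiter-Fluor after 23 hr; read fluorescence 1 hr later.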

[8] = qHTS assay to identify small molecule agonists of the sonic hedgehog signaling (Shh) pathway (AID 1259368; calls by dose curve;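 further: NIH/3T3-derived 3T3Gli1-Luc cells carrying a stable Gli1-driven firefly luciferase reporter; series mostly up to about 92 µM; nearly all actives have a fitted effect of over 15% in size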)
Outline: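 A Gli1 transcriptional response element controlled firefly luciferase in 3T3Gli1-Luc cells. Compounds and a positive control were added 4 hr after plating, and cells were incubated a further 24 hr at 37 C before luminescence detection.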

[9] = qHTS assay to identify small molecule antagonists of the sonic hedgehog signaling (Shh) pathway (AID 1259369; calls by dose curve; further: nearly all actives have a fitted effect of over 45% in size)
Outline: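 For antagonist detection, the reporter line received test compounds together with conditioned medium, incubated 24hr at 37 C, 5% CO2, then luminescence was recorded following 30min room-temperature luciferase reagent incubation.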

[10] = target: Estrogen receptor beta (Homo sapiens) (UniProt Q92731); assay: qHTS assay to identify small molecule agonists of the estrogen receptor beta (ER-beta) signaling pathway (AID 1259377; active means well fitted activation curve with a large enough effect in the signal ratio in the repeat runs, not every such curve was filed as active; the % refers to the signal ratio)
Outline: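 Measured by fluorescence intensity from a B/G FRET beta-lactamase substrate (2 h, room temperature) in ER-beta-UAS-bla HEK293T cells treated with DMSO-dissolved compounds for 16 hr at 37C and 5% CO2.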

[11] = target: Estrogen receptor beta (Homo sapiens) (UniProt Q92731); assay: qHTS assay to identify small molecule antagonists of the estrogen receptor beta (ER-beta) signaling pathway (AID 1259378; active means well fitted inhibition curve with a large enough effect in the signal ratio in the repeat runs, not every such curve was filed as active; the % refers to the signal ratio)
Outline: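 ER-beta-UAS-bla HEK293T cells in 2% charcoal-stripped FBS medium treated with compound plus 1nM final 17-beta-estradiol for 16 hr at 37C. Beta-lactamase reporter read by FRET substrate fluorescence after 2 hours at room temperature.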

[12] = qHTS assay to identify small molecule agonists of the androgen receptor (AR) signaling pathway in the presence of an antagonist - cell viability counter screen (AID 1259379);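 further: MDA-kb2 human breast cancer cells carrying an MMTV luciferase reporter; series mostly up to about 92 µM; nearly all actives have a fitted effect of over 25% in size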
Outline: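 Seed MDA-kb2 at 3,000 cells/well; incubate 5 hr, 37C, 0% CO2. Add nilutamide to 3.0uM final, then pin compounds at 15 concentrations. Incubate 16 hr. Add CellTiter-Fluor at 15 hr, read fluorescence after 1 hr.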

[13] = qHTS assay to identify small molecule agonists of the estrogen receptor beta (ER-beta) signaling pathway - cell viability counter screen (AID 1259380); further: nearly all actives have a fitted effect of over 30% in size
Outline: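 CellTiter-Glo read, 30 min RT, same wells as bla assay; cells ER-beta-UAS-bla HEK293T; 16 hr compound, 37C; medium 2% charcoal-stripped FBS.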

[14] = qHTS assay to identify small molecule antagonists of the estrogen receptor beta (ER-beta) signaling pathway - cell viability counter screen (AID 1259382); further: series mostly up to about 92 µM; nearly all actives have a fitted effect of over 55% in size
Outline: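 In this multiplexed counter screen, cells were seeded at 2,000 per well in medium with 2% charcoal-stripped FBS and incubated 6 hr before compound and 1nM final E2 were added. Sixteen hours later, ATP-based luminescence reported viability.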

[15] = qHTS assay to identify small molecule agonists or antagonists of the thyroid stimulating hormone receptor (TSHR) signaling pathway - wild type cell line counter screen (AID 1259384; calls by dose curve)
Outline: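 Wild-type Hek293 cells, 800/well, 18 h at 37C, then compound with Ro20-1724 for 30 min RT. cAMP by HTRF (cAMP-d2/anti-cAMP cryptate), 1 h RT, fluorescence read. 15 concentrations, triplicates.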

[16] = target: Estrogen receptor (Homo sapiens) (UniProt P03372); assay: qHTS assay to identify small molecule antagonists of the estrogen receptor alpha (ER-alpha) signaling pathway using the BG1 cell line in the presence of 0.1 nM 17-beta-estradiol (AID 1259244); further: nearly all actives have a fitted effect of over 50% in size
Outline: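 Estradiol at 0.1 nM (final) stimulates the endogenous ER-alpha of VM7Luc4E2 cells carrying an ERE-driven luciferase; compounds are co-incubated 22 h at 37C and luciferase output quantified by luminescence.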

[17] = qHTS assay to identify small molecule phospholipidosis (PLD) inducers (AID 1259344; active means well fitted curve in the direction sought with a large enough effect; an effect the other way counts as inactive or inconclusive)
Outline: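 Quantitative HTS in HepG2: compound plus LipidTOX Red dye for 24 h, paraformaldehyde fixation with Hoechst 33342, widefield high-content imaging; amiodarone as positive and DMSO as negative control.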

[18] = target: Estrogen receptor (Homo sapiens) (UniProt P03372); assay: qHTS assay to identify small molecule agonists of the estrogen receptor alpha (ER-alpha) signaling pathway in the presence of an antagonist (AID 1259383; calls by dose curve; further: top concentration of the series differs between compounds; nearly all actives have a fitted effect of over 15% in size)
Outline: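 Stably transfected VM7Luc4E2 reporter cells, kept 5 days in charcoal-stripped serum, received ICI-182,780 at 10.0nM final before compound addition. Following 22hr incubation at 37C and 5% CO2, luciferase signal was read by luminescence.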
On the % scale 0 is the no-effect control and ±100 the full control effect.

Estrogen receptor beta (Homo sapiens), sequence (Q92731 whole entry, looked up): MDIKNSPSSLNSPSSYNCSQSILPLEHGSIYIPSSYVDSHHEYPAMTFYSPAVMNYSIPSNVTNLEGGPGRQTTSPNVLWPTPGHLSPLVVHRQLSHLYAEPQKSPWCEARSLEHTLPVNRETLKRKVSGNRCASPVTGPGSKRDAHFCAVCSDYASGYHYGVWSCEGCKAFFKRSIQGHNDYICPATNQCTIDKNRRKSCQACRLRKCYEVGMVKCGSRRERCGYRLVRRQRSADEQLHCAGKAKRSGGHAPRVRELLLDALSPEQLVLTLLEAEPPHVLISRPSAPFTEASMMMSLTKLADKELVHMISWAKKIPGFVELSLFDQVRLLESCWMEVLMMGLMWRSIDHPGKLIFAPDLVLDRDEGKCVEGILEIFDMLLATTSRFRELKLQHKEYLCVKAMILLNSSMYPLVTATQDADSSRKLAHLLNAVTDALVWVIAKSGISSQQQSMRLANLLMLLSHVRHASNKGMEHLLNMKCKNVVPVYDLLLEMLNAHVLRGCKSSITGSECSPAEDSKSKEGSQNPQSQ
Estrogen receptor (Homo sapiens), sequence (P03372 whole entry, looked up): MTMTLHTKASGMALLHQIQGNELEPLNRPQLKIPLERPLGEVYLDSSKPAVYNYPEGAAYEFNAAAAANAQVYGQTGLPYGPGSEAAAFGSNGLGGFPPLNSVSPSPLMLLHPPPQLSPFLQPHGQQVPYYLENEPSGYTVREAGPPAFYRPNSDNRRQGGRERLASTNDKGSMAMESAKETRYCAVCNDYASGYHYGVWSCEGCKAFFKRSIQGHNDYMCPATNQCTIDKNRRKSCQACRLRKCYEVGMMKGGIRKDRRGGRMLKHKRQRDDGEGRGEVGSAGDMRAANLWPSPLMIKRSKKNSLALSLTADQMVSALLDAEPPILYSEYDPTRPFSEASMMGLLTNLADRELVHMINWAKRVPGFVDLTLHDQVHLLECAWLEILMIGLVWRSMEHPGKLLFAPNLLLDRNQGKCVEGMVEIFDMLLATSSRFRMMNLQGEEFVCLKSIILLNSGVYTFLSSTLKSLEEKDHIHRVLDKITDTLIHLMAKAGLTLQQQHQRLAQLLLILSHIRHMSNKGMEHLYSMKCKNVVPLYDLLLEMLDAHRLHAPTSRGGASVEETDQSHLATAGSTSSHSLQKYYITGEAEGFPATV

CCCCCCCCCCCCCOC(=O)CCSCCC(=O)OCCCCCCCCCCCCC
inactive: cytotoxicity increase [1] 4.96% [at 15.8 µM] | activity change, negative = cytotoxicity [2] 6.24% [at 19 µM] | viability change, negative = cytotoxic [3] 3.47% [at 19 µM] | activity change, negative = inhibition [4] 3.35% [at 19 µM] | activity change, negative = cytotoxicity [5] 6.04% [at 19 µM] | viability change, negative = cytotoxic [6] 2.43% [at 19 µM] | viability change, negative = cytotoxic [7] -3.37% [at 19 µM] | activity change [8] -0.0494% [at 18.9 µM, hits give high values] | activity change, negative = inhibition [9] 8.97% [at 19 µM] | activation [10] -0.464% [at 19 µM] | activity, negative = inhibition [11] -0.0397% [at 19 µM] | activity change, negative = cytotoxicity [12] -0.499% [at 19 µM] | activity change, negative = cytotoxicity [13] 4.18% [at 19 µM] | activity change, negative = cytotoxicity [14] 3.4% [at 19 µM] | cAMP activity change [15] -3.33% [at 18.9 µM, hits give high values]

O=C(O)CNC(=O)c1ccccc1I
inactive: Potency [1] | Potency [2] | Potency [16] | Potency [17] | Potency [4] | Potency [5] | Potency [6] | Potency [7] | Potency [8] | Potency [9] | Potency [11] | Potency [12] | Potency [13] | Potency [18] | Potency [15]

CNC1CCCN(c2c(F)cc3c(=O)c(C(=O)O)cn(C4CC4)c3c2OC)C1 (centres undefined)
inactive: Potency [1] | Potency [2] | Potency [16] | Potency [17] | Potency [4] | Potency [5] | Potency [7] | Potency [8] | Potency [9] | Potency [10] | Potency [11] | Potency [12] | Potency [13] | Potency [18] | Potency [15]

Cc1cc(CCC(=O)OCCOCCOCCOC(=O)CCc2cc(C)c(O)c(C(C)(C)C)c2)cc(C(C)(C)C)c1O
inactive: Potency [1] | Potency [2] | Potency [3] | Potency [4] | Potency [5] | Potency [6] | Potency [7] | Potency [8] | Potency [9] | Potency [10] | Potency [11] | Potency [12] | Potency [13] | Potency [14] | Potency [15]

CCCCCc1ccco1
inactive: Potency [1] | Potency [2] | Potency [3] | Potency [4] | Potency [5] | Potency [6] | Potency [7] | Potency [8] | Potency [10] | Potency [12] | Potency [14] | Potency [15]

c1ccc2sc(SSc3nc4ccccc4s3)nc2c1
inactive: cytotoxicity increase [1] 0.594% [at 15.8 µM] | activity change, negative = cytotoxicity [2] 8.69% [at 19 µM] | activity change, negative = inhibition [16] 1.45% [at 19 µM] | Potency [17] | activity change, negative = inhibition [4] -21.4% [at 19 µM] | activity change, negative = cytotoxicity [5] 0.0537% [at 19 µM] | viability change, negative = cytotoxic [6] 21.7% [at 19 µM] | viability change, negative = cytotoxic [7] 7.43% [at 19 µM] | activity change [8] 1.97% [at 18.9 µM, hits give high values] | activity change, negative = inhibition [9] 7.11% [at 19 µM] | activity change, negative = cytotoxicity [12] 5.77% [at 19 µM] | activity change, negative = cytotoxicity [13] -1.6% [at 19 µM] | activity change, negative = cytotoxicity [14] -0.0017% [at 19 µM] | activation [18] 2.07% [at 19 µM] | cAMP activity change [15] 2.9% [at 18.9 µM, hits give high values]

CCCCCCOC(=O)CCCCC
inactive: Potency [1] | Potency [2] | Potency [3] | Potency [4] | Potency [5] | Potency [7] | Potency [8] | Potency [9] | Potency [10] | Potency [12] | Potency [13] | Potency [14] | Potency [15]

COc1ccc2nc(S(=O)Cc3ncc(C)c(OC)c3C)[nH]c2c1 (centres undefined)
inactive: Potency [1] | Potency [2] | Potency [16] | Potency [17] | Potency [4] | Potency [5] | Potency [6] | Potency [7] | Potency [8] | Potency [12] | Potency [13] | Potency [14] | Potency [18] | Potency [15]
